# CYP2C19 inhib = blocks human cytochrome P450 2C19; CYP2C19 Supersomes, luciferin-H EGE luminescence, 30 min; inhibition, % at 5 µM; P33261; 21% of 96,000 active;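 active = CYP2C19 inhibition above a set limit at 5 µM in the primary screen, cut at about 50% in these data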;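 note: plate controls were negative control wells for no effect and 2.5 mM tranylcypromine positive control for full effect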
# CYP2C9 activ = activators of human CYP2C9; P11712; 1.4% of 96,000 active; recombinant CYP2C9, luciferin-H conversion, luminescence; active compounds read high; factor 1 = untreated enzyme, 0 = blocked; activation factor at 5 µM;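 active = activation factor of 2 or more for CYP2C9 at a 5 µM dose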;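 note: 0 = sulfaphenazole-blocked wells and 1 = vehicle-only wells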
# Target sequence (P11712 whole entry, looked up): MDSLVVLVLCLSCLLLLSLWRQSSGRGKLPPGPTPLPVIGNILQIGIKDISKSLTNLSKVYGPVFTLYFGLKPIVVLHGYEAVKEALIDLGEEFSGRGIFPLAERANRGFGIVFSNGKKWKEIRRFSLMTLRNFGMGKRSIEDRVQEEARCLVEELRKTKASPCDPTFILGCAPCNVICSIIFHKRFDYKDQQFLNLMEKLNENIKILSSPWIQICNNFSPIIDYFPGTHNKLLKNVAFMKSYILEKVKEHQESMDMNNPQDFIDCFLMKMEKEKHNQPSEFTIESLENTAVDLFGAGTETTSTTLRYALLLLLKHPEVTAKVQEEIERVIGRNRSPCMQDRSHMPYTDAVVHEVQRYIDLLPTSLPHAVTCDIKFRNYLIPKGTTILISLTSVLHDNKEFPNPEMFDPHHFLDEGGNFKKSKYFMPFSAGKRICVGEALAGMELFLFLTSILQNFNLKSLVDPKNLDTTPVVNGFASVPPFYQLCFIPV
# cytoskel mod = modifiers of cytoskeleton assembly. inhibition, % at 2 µM. HUVEC TNFa F-actin phalloidin imaging, high content. 0.18% of 91,000 active. AID 836;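 active = inhibition above the batch mean plus 3 SD and confirmed as a hit by visual image inspection, cut at about 30% in these data, passing the limit was not always enough; inconclusive = above the inhibition threshold but rejected on visual inspection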
# CYP2C9 inh = blocks human cytochrome P450 2C9; P11712; CYP2C9 Supersomes, luciferin-H conversion, luminescence; inhibition, % at 5 µM; 20% of 96,000 active; AID 777;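 active = blocking of liver enzyme CYP2C9 beyond about 50% at 5 µM, limit read from the data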
# CYP2C19 act = cytochrome P450 2C19 (human) activation; AID 1025; 96,000 tested, under 10 active; activation factor at 5 µM; P33261; recombinant CYP2C19, luciferin-H EGE luminescence; active compounds read high; 0 = fully inhibited enzyme, 1 = untreated enzyme;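 active = activation factor of at least 2 at 5 µM in the primary screen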;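 note: 0 = wells with 2.5 mM tranylcypromine and 1 = vehicle-only wells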
# E-sel TNF inh = blocks E-selectin expression induced by TNF alpha; HUVEC TNFa-induced E-selectin immunofluorescence, high content; inhibition, % at 2 µM; 0.71% of 120,000 active;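 active = inhibition above the batch mean plus 3 SD, and confirmed as a hit on visual image review, cut at about 43% in these data; inconclusive = passes the inhibition cutoff but fails visual image review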;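 note: 0% = TNF-stimulated DMSO wells and 100% = unstimulated control wells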
# Starred values were filed as active, the others as inactive; u = inconclusive; x = not tested or not shown. Hits are enriched below; roughly 22% of the tested compounds scored in any of these assays.
SMILES,CYP2C19 inhib,CYP2C9 activ,cytoskel mod,CYP2C9 inh,CYP2C19 act,E-sel TNF inh
O=C(NCc1cccs1)C1CCCN(S(=O)(=O)c2cccs2)C1 (stereo not drawn),22,0.3,6,72*,0.8,1
O=C(Nc1ccc(Cl)cn1)C1CCCN1S(=O)(=O)c1ccccc1 (stereo not drawn),22,0.2,3,80*,0.8,x
COc1cc(-c2nc3ccccn3c2/N=C/c2ccccc2)ccc1O,5,0.8,-14,16,1,-5
Cc1ccc(NCc2nnc(SCc3ccc(C#N)cc3)n2Cc2ccco2)c(C)c1,92*,0.1,29,94*,0.1,41
CCC(C)(c1nnnn1-c1c(C)cccc1C)N(N=O)c1cccc(C(F)(F)F)c1 (stereo not drawn),x,x,x,x,x,0
COc1ccc2c(c1)c(=O)oc1cc3oc(C)c(C)c3cc12,70*,0.8,x,18,0.3,29
COc1ccc(/C=N/n2cnnc2SCc2ccc(OC)cc2)cc1,20,1,33,1,0.8,-36
CC(C)OC(=O)/C(=C\c1ccc2c(c1)c1ccccc1n2C)NC(=O)c1ccccc1,37,0.2,6,76*,0.6,-7
CN(C)C(=O)CN1C(=O)C2CCCCN2C(=O)c2ccccc21 (stereo not drawn),6,0.9,10,7,0.9,-4
CCSc1nnc(-c2ccc(Cl)cc2Cl)o1,23,1,-1,0,0.8,x
CCOC(=O)c1ccc(NC(=S)NC2CC(C)(C)NC(C)(C)C2)cc1,37,1.1,-13,-14,0.6,x
CCCCC(=O)Nc1ccc(NC(=O)c2ccc3c(c2)OCO3)cc1OC,86*,0.4,15,59*,0.1,13
Cc1ccc(Cn2nnc3c(=O)[nH]c(C4CCN(C(=O)Cc5cccs5)CC4)nc32)cc1,48,0.1,5,89*,0.5,-2
Cc1ccc(C2C3CSCC=C3C(C#N)=C(N)C2(C#N)C#N)cc1 (stereo not drawn),29,0.2,x,81*,0.7,-23
CCOc1ccc(C(=O)N2CCCN(C(=O)c3ccc(OCC)cc3)CC2)cc1,30,0.4,-9,61*,0.7,-2
COc1ccc(C(=O)N(Cc2nc(-c3ccc(C)cc3)no2)C(C)C)cc1OC,55*,0.4,-9,58*,0.5,x
CCN1CCN(c2cc(=O)n(-c3cc(Cl)ccc3C)c(=O)[nH]2)CC1,20,0.4,-12,60*,0.8,x
COc1cc(S(=O)(=O)Nc2ccccc2C)ccc1Cl,100*,2*,6,-98,0,-19
Cc1c(-c2ccccc2)sc(N)c1C(=O)N1CCOCC1,88*,0.1,-12,86*,0.1,-41
O=C(O)c1ccc(CSc2nnc(COc3ccc(Cl)cc3Cl)o2)cc1,-1,0.8,-32,19,1,x
CCOC(=O)C1CCCN(C(=O)c2ccc(Cl)c(S(=O)(=O)N3CCCCC3)c2)C1 (stereo not drawn),x,x,x,x,x,-8
CCN(CC)CCn1c(NCc2nc3ccccc3n2Cc2ccccc2)nc2ccccc21,19,0.1,-2,86*,0.8,9
COCn1c(-c2cccc(Br)c2)nc2ccccc21,86*,0.3,10,69*,0.1,13
CCn1c(Cc2c(C)[nH]c3ccccc23)n[nH]c1=S,91*,0.9,40,7,0.1,8
COC(=O)c1ccccc1NC(=O)c1ccc(COc2cccc3ccccc23)o1,33,0.4,3,58*,0.7,x
SMILES,CYP2C19 inhib,CYP2C9 activ,cytoskel mod,CYP2C9 inh,CYP2C19 act,E-sel TNF inh
CCOC(=O)c1ccccc1NC(=O)c1cccc2c1C(=O)N(C1CCN(C(=O)OCC)CC1)C2,43,0,9,96*,0.6,6
Cc1cnc(C(=O)OCC(=O)NC2CCCC(C)C2C)cn1 (stereo not drawn),18,0.9,-22,11,0.8,11
Cc1cc(N2C(=O)C(=O)/C(=C(/O)c3ccc(F)cc3)C2c2cccc(Br)c2)no1 (stereo not drawn),20,0.4,11,61*,0.8,x
COc1ccc(N2Cc3cccc(C(=O)N4CCOCC4)c3C2=O)cc1,-5,0.9,x,8,1.1,x
CCOC(=O)N1CCC(NC(=O)CN2C(=O)CSc3nc(C)cc(C)c32)CC1,61*,0.7,-1,26,0.4,83*
O=C1Nc2ccccc2C12Nc1ccccc1-c1nc3ccccc3n12 (stereo not drawn),x,x,-1,x,x,1
CCOC(=O)Cn1c(=S)[nH]c2c(oc3ccc(Cl)cc32)c1=O,-2,0.2,x,76*,1,-5
COc1ccc(NC(=S)N(CCc2c(C)[nH]c3ccccc23)Cc2cccnc2)cc1,x,x,x,x,x,11
C=CCn1c(SCC(=O)NC2CCCCC2)nnc1-c1ccc(OC)cc1,x,x,x,x,x,-15
CS(=O)(=O)c1ccc2nc(NC(=O)CC3CCCC3)sc2c1,-3,0.9,x,9,1,38
COC(=O)c1oc2ccc(Cl)cc2c1-n1cccc1,58*,0.3,-21,72*,0.4,-9
NC(=O)c1ncc(C(F)(F)F)cc1Oc1ccc(C(F)(F)F)cc1,75*,0.8,5,19,0.2,x
COc1ccc(S(=O)(=O)Nc2ccc3c(c2)OCO3)cc1OC,100*,0.5,11,47,0,x
CC(C(=O)N1CCC(C(N)=O)CC1)N(c1ccc(Oc2ccccc2)cc1)S(C)(=O)=O (stereo not drawn),-5,0.8,7,21,1,x
Cc1ccc(S(=O)(=O)N(CC(=O)NCc2ccco2)Cc2ccc(F)cc2)cc1,34,0.4,100*,58*,0.7,-26
Cc1nc(-c2ccc(NC(=O)c3ccccc3)cc2)cs1,x,x,x,x,x,17
Cc1cc(C)c2c(=O)n(CC(=O)NCCCN3CCN(c4ccccc4F)CC3)sc2n1,38,0.3,x,65*,0.6,5
CCn1c(SCC(=O)Nc2oc(-c3ccccc3)c(-c3ccccc3)c2C#N)nnc1-c1ccco1,94*,0,-2,96*,0.1,5
CC(=O)C(C)Oc1ccc2c3c(c(=O)oc2c1C)CCCC3 (stereo not drawn),58*,0.5,-12,46,0.4,-19
c1ccc(NCc2nc(-c3ccccc3)no2)cc1,87*,0.2,-16,76*,0.1,7
COC(CN(C(=O)CCl)C(C(=O)NC1CCCC(C)C1C)c1ccc(C)cc1)OC (stereo not drawn),x,x,x,x,x,-10
CC(C)CCN1C(=O)c2ccc(C(=O)NCC3CCCO3)cc2C1=O (stereo not drawn),79*,0.2,40,81*,0.2,13
N#CC1=C(N)OC2=C(C(=O)CCC2)C1c1ccc(OC(=O)N2CCOCC2)cc1 (stereo not drawn),-5,0.8,x,25,1,-6
CCOC(=O)CN1C(=O)COc2ccc(Cl)cc21,6,1,31,1,0.9,5
O=C(c1ccccc1F)N1CCN(c2ccccc2)CC1,50*,0.7,1,32,0.5,-15
COc1c[nH]n(C2CCCCC2)c(=O)c1=O,2,0.8,-1,22,1,x
COc1nc(Oc2ccc(/C=N/O)cc2)nc(N(C)C)n1,2,1,-8,-1,1,20
